In PubChem BioAssay (Tox21) one finds outcome and Potency data, which are given here for 20 molecules.

The structures appear in SMILES notation. Inconclusive results are not listed. The source made the active and inactive calls. Unless noted, the call rests on the fitted dose curve; in most records, active means well fitted curve in the direction sought with a large enough effect in the repeat runs; inconclusive means weak or mixed curves; inactive means no such curve, though single readings can be large; an effect the other way counts as inactive or inconclusive.

Assay [1] in a line: qHTS assay to identify small molecule antagonists of the glucocorticoid receptor (GR) signaling pathway - cell viability counter screen (AID 720693; further: nearly all actives have a fitted effect of over 55% in size). (In general: qHTS replaces the single test concentration by a dilution series.)
A short description of assay [2]: qHTS assay for identifying genotoxic compounds that show differential cytotoxicity against isogenic chicken DT40 cell lines with known DNA damage response pathways - wild type cell line (AID 743012). Further: nearly all actives have a fitted effect of over 60% in size. Further: potency means the concentration at half of the fitted maximal effect. An outline of the steps:
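Cytotoxicity in repair-proficient parental chicken DT40 cells serves as the comparator for Rad54/Ku70- and Rev3-deficient lines. Cells were exposed to compounds for 40 h at 37 C/5% CO2, and ATP-based luminescence (CellTiter-Glo) measured viability.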

A short description of assay [3]: qHTS assay for identifying genotoxic compounds that show differential cytotoxicity against isogenic chicken DT40 cell lines with known DNA damage response pathways - Rad54/Ku70 mutant cell line (AID 743015). Further: nearly all actives have a fitted effect of over 60% in size. Further: potency means the concentration at half of the fitted maximal effect.
Assay [4] can be described thus: qHTS assay to identify small molecule antagonists of the androgen receptor (AR) signaling pathway - cell viability counter screen (AID 743033; further: nearly all actives have a fitted effect of over 45% in size).
Assay [5] in a line: qHTS assay to identify small molecule antagonists of the androgen receptor (AR) signaling pathway using the MDA cell line - cell viability counter screen (AID 743041; further: nearly all actives have a fitted effect of over 45% in size). In outline:
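Using the breast carcinoma line MDA-kb2 AR-luc, test chemicals were co-incubated with R1881 for 16 h; CellTiter-Fluor reagent, added at 15.5 h, provided a fluorescence measure of live cells.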

Assay [6] is described as follows: qHTS assay to identify small molecule antagonists of the thyroid receptor (TR) signaling pathway - cell viability counter screen (AID 743064). Further: nearly all actives have a fitted effect of over 50% in size. Further: potency means the concentration at half of the fitted maximal effect. An outline of the steps:
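Viability of T3-stimulated (1 nM final) GH3.TRE-Luc cells is measured by CellTiter-Fluor fluorescence after 23.5 h compound exposure at 37 °C plus 30 min reagent incubation.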

A short description of assay [7]: qHTS assay to identify small molecule antagonists of the thyroid receptor (TR) signaling pathway (AID 743065). Further: nearly all actives have a fitted effect of over 55% in size. Further: potency means the concentration at half of the fitted maximal effect. An outline of the steps:
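Antagonism measured as loss of luciferase signal in GH3 cells stably carrying a TRE-luciferase reporter, co-treated with compound and T3 (1 nM final) for 23.5 h at 37 C. Viability was read in the same well by CellTiter-Fluor.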

The test system of assay [8] is thyroid hormone receptor (rat, GH3 cells). Kind of assay: qHTS assay to identify small molecule agonists of the thyroid receptor (TR) signaling pathway (AID 743066; calls by dose curve).
Assay [9] can be described thus: qHTS assay to identify small molecule antagonists of the estrogen receptor alpha (ER-alpha) signaling pathway - cell viability counter screen (AID 743074; calls by dose curve; further: nearly all actives have a fitted effect of over 45% in size).
The target in assay [10] is Estrogen receptor (Homo sapiens) (UniProt P03372). The assay is described as follows: qHTS assay to identify small molecule agonists of the estrogen receptor alpha (ER-alpha) signaling pathway (AID 743075; calls by dose curve).
For assay [11] the target is unchanged. The assay is described as follows: qHTS assay to identify small molecule agonists of the estrogen receptor alpha (ER-alpha) signaling pathway using the BG1 cell line (AID 743079). Further: nearly all actives have a fitted effect of over 20% in size. Further: potency means the concentration at half of the fitted maximal effect.
A short description of assay [12]: qHTS assay to identify small molecule antagonists of the estrogen receptor alpha (ER-alpha) signaling pathway using the BG1 cell line - cell viability counter screen (AID 743081).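 Further: compound given together with 17beta-estradiol as the ER stimulus; series mostly up to about 70 µM; nearly all actives have a fitted effect of over 45% in size.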
Another assay has as its target Aromatase (Homo sapiens) (UniProt P11511). The assay is described as follows: qHTS assay to identify aromatase inhibitors (AID 743083). Further: series mostly up to about 70 µM; nearly all actives have a fitted effect of over 55% in size.
Assay [13] can be described thus: qHTS assay to identify aromatase inhibitors - cell viability counter screen (AID 743084).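 Further: cells stimulated with testosterone during compound exposure; nearly all actives have a fitted effect of over 55% in size.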
A short description of assay [14]: qHTS assay for identifying genotoxic compounds that show differential cytotoxicity against isogenic chicken DT40 cell lines with known DNA damage response pathways - Rev3 mutant cell line (AID 743014). Further: nearly all actives have a fitted effect of over 55% in size. Further: potency means the concentration at half of the fitted maximal effect.
The target in assay [15] is Estrogen receptor (Homo sapiens) (UniProt P03372). Kind of assay: qHTS assay to identify small molecule antagonists of the estrogen receptor alpha (ER-alpha) signaling pathway (AID 743069; active means well fitted curve in the direction sought with a large enough effect in the signal ratio in the repeat runs, not every such curve was filed as active; the % refers to the signal ratio). In outline: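 Fluorescence intensity from a beta-lactamase FRET substrate served as the read-out. Cells: HEK293 with stably integrated ER-alpha-UAS-bla reporter. Agonist 17beta-estradiol was co-added with compounds; incubation 18 hr at 37C, substrate 2 hr at room temperature.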

Assay [16] in a line: qHTS assay to identify small molecule antagonists of the estrogen receptor alpha (ER-alpha) signaling pathway using the BG1 cell line (AID 743080; calls by dose curve;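 further: BG1 cells stimulated with 17beta-estradiol alongside compound; series mostly up to about 70 µM; nearly all actives have a fitted effect of over 25% in size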). In outline: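 Readout is ONE-Glo luminescence, taken 30 min at room temperature after reagent addition, preceded by a CellTiter-Fluor viability read; BG1-Luc-4E2 cells had received compound and 17beta-estradiol for 21.5 h at 37 C.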

For assay [17], the target named is Androgen receptor (Homo sapiens) (UniProt P10275). The assay is described as follows: qHTS assay to identify small molecule agonists of the androgen receptor (AR) signaling pathway (AID 743036; active means well fitted activation curve with a large enough effect in the signal ratio in the repeat runs, with a control signal flat, not every such curve was filed as active; the % refers to the signal ratio). In outline: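 Screening used 2,000 AR-bla HEK293 cells per well, treated 16 h at 37C with test compounds in DMSO alongside positive and DMSO-only controls; beta-lactamase activity was then read by LiveBLAzer B/G FRET fluorescence after 2 h at room temperature.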

For assay [18] the target is unchanged. The assay is described as follows: qHTS assay to identify small molecule agonists of the androgen receptor (AR) signaling pathway using the MDA cell line (AID 743040; further: nearly all actives have a fitted effect of over 20% in size). In outline: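 Stable MMTV-luciferase reporter in MDA-kb2 cells; note the promoter carries GR as well as AR response elements. 16 h compound treatment, 37C, 0% CO2; ONE-Glo luminescence endpoint.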

Aromatase (Homo sapiens), sequence (P11511 whole entry, looked up): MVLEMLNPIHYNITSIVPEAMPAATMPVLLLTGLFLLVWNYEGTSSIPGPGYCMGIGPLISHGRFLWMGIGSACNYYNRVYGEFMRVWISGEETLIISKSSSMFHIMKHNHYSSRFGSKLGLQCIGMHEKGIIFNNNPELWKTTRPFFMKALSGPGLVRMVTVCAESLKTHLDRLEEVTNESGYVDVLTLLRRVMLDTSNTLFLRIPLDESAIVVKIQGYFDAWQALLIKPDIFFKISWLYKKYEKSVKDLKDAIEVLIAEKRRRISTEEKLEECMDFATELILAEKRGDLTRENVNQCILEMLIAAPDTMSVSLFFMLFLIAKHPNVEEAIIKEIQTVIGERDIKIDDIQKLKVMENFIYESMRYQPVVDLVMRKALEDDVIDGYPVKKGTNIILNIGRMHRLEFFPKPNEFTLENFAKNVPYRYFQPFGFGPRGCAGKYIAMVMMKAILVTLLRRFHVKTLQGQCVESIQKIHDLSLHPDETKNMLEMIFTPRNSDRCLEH
Estrogen receptor (Homo sapiens), sequence (P03372 whole entry, looked up): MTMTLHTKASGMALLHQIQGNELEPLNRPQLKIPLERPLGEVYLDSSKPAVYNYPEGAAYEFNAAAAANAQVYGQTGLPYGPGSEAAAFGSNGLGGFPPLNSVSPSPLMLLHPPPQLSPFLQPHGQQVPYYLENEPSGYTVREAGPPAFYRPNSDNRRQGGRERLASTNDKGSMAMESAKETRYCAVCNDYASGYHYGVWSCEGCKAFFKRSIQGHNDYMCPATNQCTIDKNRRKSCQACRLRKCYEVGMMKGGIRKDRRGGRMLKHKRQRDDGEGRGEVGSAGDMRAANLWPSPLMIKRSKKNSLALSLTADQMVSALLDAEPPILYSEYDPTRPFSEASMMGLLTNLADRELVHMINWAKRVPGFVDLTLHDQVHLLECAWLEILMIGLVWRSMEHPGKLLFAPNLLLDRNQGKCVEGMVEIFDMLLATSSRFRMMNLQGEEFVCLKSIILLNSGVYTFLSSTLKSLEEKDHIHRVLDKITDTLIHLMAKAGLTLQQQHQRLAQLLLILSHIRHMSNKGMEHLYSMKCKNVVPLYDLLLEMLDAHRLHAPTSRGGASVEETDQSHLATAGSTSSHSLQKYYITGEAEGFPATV
Androgen receptor (Homo sapiens), sequence (P10275 whole entry, looked up): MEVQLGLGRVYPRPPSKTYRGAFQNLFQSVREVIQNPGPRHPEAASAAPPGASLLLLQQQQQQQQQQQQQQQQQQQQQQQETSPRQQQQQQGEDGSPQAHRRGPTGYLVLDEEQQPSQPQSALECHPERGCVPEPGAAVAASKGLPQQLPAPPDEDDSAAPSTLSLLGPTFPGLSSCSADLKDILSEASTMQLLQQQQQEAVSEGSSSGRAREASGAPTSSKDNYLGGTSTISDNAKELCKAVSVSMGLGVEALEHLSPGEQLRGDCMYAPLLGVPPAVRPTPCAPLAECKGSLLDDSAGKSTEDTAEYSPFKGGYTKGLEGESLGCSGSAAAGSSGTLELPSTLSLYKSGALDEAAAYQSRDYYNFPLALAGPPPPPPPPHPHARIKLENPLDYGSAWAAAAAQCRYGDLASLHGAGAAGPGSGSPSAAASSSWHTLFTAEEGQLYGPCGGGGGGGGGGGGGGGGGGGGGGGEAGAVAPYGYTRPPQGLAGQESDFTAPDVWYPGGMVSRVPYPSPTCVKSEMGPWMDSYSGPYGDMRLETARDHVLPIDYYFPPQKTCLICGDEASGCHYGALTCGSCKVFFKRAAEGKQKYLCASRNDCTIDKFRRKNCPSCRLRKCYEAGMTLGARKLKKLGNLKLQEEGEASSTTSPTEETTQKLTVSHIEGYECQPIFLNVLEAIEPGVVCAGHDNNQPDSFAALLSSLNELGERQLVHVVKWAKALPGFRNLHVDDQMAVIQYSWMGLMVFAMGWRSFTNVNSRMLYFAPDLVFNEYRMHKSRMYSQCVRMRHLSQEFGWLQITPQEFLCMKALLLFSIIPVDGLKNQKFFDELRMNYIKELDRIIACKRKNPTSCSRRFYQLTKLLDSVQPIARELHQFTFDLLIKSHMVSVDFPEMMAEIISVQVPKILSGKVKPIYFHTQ

As for `Nc1ccn([C@@H]2O[C@H](CO)[C@@H](O)[C@@H]2O)c(=O)n1`, the result (in assay [1]; in [4]; in assay [8]; in assay [12]; in the assay with Aromatase (Homo sapiens)) was inactive. Also, the Potency was 61.1 nM (active) in [2]; 43.3 nM (active) in assay [3]; 217 nM (active) in [6]; 77 nM (active) in assay [7]; 24300 nM (active) in [11]. Moreover, the Potency entry in assay [5], in assay [9], in assay [10] and in assay [13] was “inactive” in each case.
Regarding `CCCCCCC1CCC(=O)O1` (configuration not stated), the call (in assay [1]; in [4]; in assay [8]; in assay [12]; in the assay with Aromatase (Homo sapiens)) was inactive. Further, the Potency entry in [14], in assay [3], in [5], in [6], in [7] and in assay [15] was “inactive” each time. Besides, the Potency result in assay [9], in assay [10], in assay [11] and in assay [13] was “inactive” in each case.
In the case of `Nc1ccncc1N`, the molecule was classed as inactive (in assay [1]; in assay [4]; in assay [8]; in assay [12]; in the assay with Aromatase (Homo sapiens)). In addition, the Potency entry in assay [2], in assay [3], in [5], in assay [6], in [7] and in assay [9] was “inactive” each time. For the same molecule, the Potency entry in assay [13] is “inactive”.
For `Cc1ncc([C@@H](CCCCCCc2ccc3c(n2)NCCC3)CC(=O)O)cn1`, the outcome (in assay [1]; in [4]; in [8]; in assay [12]; in the assay with Aromatase (Homo sapiens)) was inactive. Moreover, the Potency result in [2], in [3], in assay [5], in assay [6], in assay [7] and in assay [9] was “inactive” in each case. The Potency entry in [10], in assay [11] and in assay [16] was “inactive” in each case.
`CCOC(=O)OC(C)OC1=C(C(=O)Nc2ccccn2)N(C)S(=O)(=O)c2ccccc21` (configuration not stated): the result (in assay [1]; in assay [4]; in [8]; in [12]; with Aromatase (Homo sapiens)) was inactive. The Potency in assay [14] is 1500 nM (active); in assay [3], 944 nM (active). Further, the Potency entry in [5], in assay [6], in assay [7], in assay [15], in assay [10] and in [16] was “inactive” each time. In addition, the Potency entry in assay [13] is “inactive”.
For the molecule `O=CN(CCO)CCO`, the molecule was called inactive (in assay [1]; in [4]; in assay [8]; in [12]; with Aromatase (Homo sapiens)). Also, the Potency result in [2], in assay [3], in assay [5], in assay [6], in assay [7] and in assay [9] was “inactive” each time. Besides, in assay [13], the Potency entry is “inactive”.
For `C[N+]12CCC(CC1)C(OC(=O)C(O)(c1ccccc1)c1ccccc1)C2` (configuration not stated), the molecule was classed as inactive in [1], in [4], in [8] and in assay [12]. Also, the Potency entry in [2], in assay [3], in assay [5], in [6], in [7] and in [9] was “inactive” throughout. Further, the Potency entry in assay [13] is “inactive”.
In the case of `CCCO[Si](OCCC)(OCCC)OCCC`, the outcome (in [1]; in assay [4]; in assay [12]; with Aromatase (Homo sapiens)) was inactive. Besides, the Potency entry in assay [2], in [3], in assay [5], in [6], in assay [15] and in assay [9] was “inactive” throughout. The Potency entry in [10], in assay [11], in assay [16] and in [13] was “inactive” throughout.
`CCCCc1nc(Cl)c(CO)n1Cc1ccc(-c2ccccc2-c2nn[nH]n2)cc1`: the molecule was classed as inactive (in assay [1]; in assay [12]; in the assay with Aromatase (Homo sapiens)). Besides, the Potency result in [2], in assay [3], in [5], in assay [9] and in assay [13] was “inactive” in each case.
In the case of `CN(C)[C@@H]1C(=O)C(C(=O)NCN2CCCC2)=C(O)[C@@]2(O)C(=O)C3=C(O)c4c(O)cccc4[C@@](C)(O)C3C[C@@H]12` (some centres not stated), the outcome (in assay [1]; in assay [4]; in assay [8]; in assay [12]; in the assay with Aromatase (Homo sapiens)) was inactive. The Potency result in [2], in assay [3], in assay [5], in assay [6], in assay [7] and in assay [9] was “inactive” each time. Moreover, the Potency entry in assay [13] was “inactive”.
For the molecule `C=C(C)C(=O)OCC1CCCO1` (configuration not stated), the call in assay [1], in assay [4], in [8] and in assay [12] was inactive. Also, the Potency entry in assay [2], in [3], in assay [5], in assay [6], in [7] and in assay [9] was “inactive” each time.
On to `CC(=O)c1ccc2ccccc2c1`, for which the call (in assay [1]; in assay [4]; in [8]; in [12]; with Aromatase (Homo sapiens)) was inactive. In addition, the Potency entry in assay [2], in assay [3], in assay [5], in assay [6], in assay [7] and in [9] was “inactive” in each case. In addition, the Potency result in [10], in assay [11] and in [13] was “inactive” throughout.
For `CCN[C@@H]1C[C@H](N)[C@@H](OC2OC(CN)=CCC2N)[C@H](O)[C@H]1O[C@H]1OC[C@](C)(O)[C@H](NC)[C@H]1O` (some centres not stated), the call (in [1]; in assay [4]; in assay [8]; in assay [12]; in the assay with Aromatase (Homo sapiens)) was inactive. For the same molecule, the Potency result in assay [2], in assay [3], in [5], in [6], in assay [7] and in [9] was “inactive” throughout. For the same molecule, the Potency result in assay [16] and in assay [13] was “inactive” throughout.
With `CCCc1ncc(C[n+]2ccccc2C)c(N)n1`, the molecule was called inactive (in assay [1]; in assay [4]; in assay [8]; in [12]; with Aromatase (Homo sapiens)). In addition, the Potency result in assay [14], in assay [3], in assay [5], in [6], in assay [7] and in assay [9] was “inactive” in each case. The Potency entry in assay [13] is “inactive”.
On to `Cc1c(N)c(=O)n(-c2ccccc2)n1C`, for which the result (in assay [1]; in assay [4]; in assay [8]; in the assay with Aromatase (Homo sapiens)) was inactive. Further, the Potency result in assay [2], in [3], in assay [5], in [6], in assay [7] and in assay [9] was “inactive” each time. Moreover, in assay [13], the Potency result was “inactive”.
With `CO/N=C(\C(=O)N[C@@H]1C(=O)N2C(C(=O)O)=C(CSc3nc(=O)c(O)nn3C)CS[C@H]12)c1csc(N)n1`, the outcome (in assay [1]; in assay [4]; in assay [8]; in assay [12]; in the assay with Aromatase (Homo sapiens)) was inactive. Further, the Potency result in [2], in assay [3], in assay [5], in assay [6], in [15] and in assay [9] was “inactive” throughout. The Potency result in [10], in assay [16] and in [13] was “inactive” each time.
As for `CNC(=O)Nc1ccc(Cl)c(Cl)c1`, the outcome (in [1]; in [4]; in assay [17]; in assay [8]; in assay [12]; in the assay with Aromatase (Homo sapiens)) was inactive. The Potency result in assay [2], in assay [18], in [5], in [6], in [15] and in assay [9] was “inactive” each time. The Potency entry in [11] and in assay [13] was “inactive” each time. Besides, the Potency in assay [7] was 30600 nM (active).
Regarding `O=S(=O)(O)c1cccc2c(S(=O)(=O)O)cccc12`, the outcome (in assay [1]; in assay [4]; in [8]; with Aromatase (Homo sapiens)) was inactive. In addition, the Potency result in [2], in assay [3], in assay [5], in assay [6], in [9] and in assay [13] was “inactive” throughout.
In the case of `COc1cc(C(=O)NCc2ccc(OCCN(C)C)cc2)cc(OC)c1OC`, the call (in assay [1]; in assay [8]; in assay [12]; with Aromatase (Homo sapiens)) was inactive. For the same molecule, the Potency entry in assay [2], in assay [3], in [5], in assay [6], in [7] and in [15] was “inactive” in each case. Further, the Potency entry in assay [10], in [11] and in [13] was “inactive” in each case.
On to `CCOC(=O)c1ccccc1`, for which the outcome (in assay [1]; in [4]; in assay [8]; in [12]; with Aromatase (Homo sapiens)) was inactive. Moreover, the Potency result in [2], in [5], in assay [6], in assay [7], in assay [15] and in assay [9] was “inactive” in each case. Besides, the Potency entry in [10], in assay [16] and in assay [13] was “inactive” each time.
